PubChem BioAssay (NCATS)
“And” between values parts separate entries of the source, which are not always exact repeats. Equal entries are not always repeated. Results filed as inconclusive are left out. The source made the active and inactive calls. The call rests on the fitted dose curve; in most records, active means well fitted curve in the direction sought with a large enough effect; inconclusive means small, poorly fitted or top-dose-only effect, or another doubt; inactive means no such curve, though single readings can be large; an effect the other way counts as inactive or inconclusive.

How the values were obtained:
[1] = biological target: Cellular tumor antigen p53 (Homo sapiens) (UniProt P04637); assay: Primary qHTS for small molecule compounds that upregulate eGFP-tagged delta133p53alpha (in N-terminal) cells. (AID 2060322); conditions: NCI-H358 eGFP-delta133p53alpha fluorescence, 24 h; activation: hits give high values; further: nearly all actives have a fitted effect of over 75% in size; further: potency means the concentration at half of the fitted maximal effect;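 on activation: cells pre-induced with doxycycline then dosed without doxycycline; series mostly up to about 56 µM; 0% = DMSO vehicle and 100% = reference activator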
In short: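 NCI-H358 cells pre-induced 24 h with 10 ng/ml doxycycline for eGFP-delta133p53alpha, plated dox-free and exposed 24 h at 37C to titrated compounds. Fixed, Hoechst-stained; gated GFP peak intensity by laser scanning cytometry, normalized to DMSO (0%) and 57.5 uM 5-azacytidine (100%).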

[2] = biological target: Aldehyde dehydrogenase, mitochondrial (Homo sapiens) (UniProt P05091); assay: qHTS for Inhibitors of the Aldehyde Dehydrogenase Family (ALDH2) Primary screen (AID 2061308);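 further: plate controls were vehicle for no effect and reference inhibitor for full effect; nearly all actives have a fitted effect of over 55% in size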
[3] = biological target: Retinaldehyde dehydrogenase 3 (Homo sapiens) (UniProt P47895); assay: qHTS for Inhibitors of the Aldehyde Dehydrogenase Family (ALDH1A3) Validation screen (AID 2061312); further: on the % scale 0 is the no-effect control and ±100 the full control effect; nearly all actives have a fitted effect of over 45% in size
[4] = biological target: Retinaldehyde dehydrogenase 3 (Homo sapiens) (UniProt P47895); assay: qHTS for Inhibitors of the Aldehyde Dehydrogenase Family (ALDH1A3) Primary screen (AID 2061315);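 further: plate controls were DMSO vehicle for no effect and reference inhibitor for full effect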
[5] = BET inhibitor-based combinations targeting novel dependencies in MECOM-rearranged (r) AML: SET-2 cell line (AID 2202231); conditions: SET-2 AML cells viability, CellTiter-Glo luminescence, 48 h; viability: hits give low values, concentration not given here; further: nearly all actives have a fitted effect of over 35% in size; further: potency means the concentration at half of the fitted maximal effect;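 on viability: plate controls were DMSO treated cells for no effect and wells without cells for full effect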
In short: (§1)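 A 48 hr incubation preceded viability reading by CellTiter-Glo, with 15 min room-temperature development. Dose series had 11 points; normalization used DMSO and empty wells; AUC was computed and mean-centered per line as Z-AUC.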

[6] = BET inhibitor-based combinations targeting novel dependencies in MECOM-rearranged (r) AML: MV-4-11 cell line (AID 2202233); further: nearly all actives have a fitted effect of over 45% in size; further: potency means the concentration at half of the fitted maximal effect
In short: (§2)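 Each compound is tested in an 11-point concentration series against 500 seeded cells/well for 48 hr. The luminescent viability signal is normalized to DMSO and blank wells, then reduced to AUC and a cell-line-centred Z-AUC.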

[7] = BET inhibitor-based combinations targeting novel dependencies in MECOM-rearranged (r) AML: UCSD-AML1 cell line (AID 2202235); further: nearly all actives have a fitted effect of over 40% in size; further: potency means the concentration at half of the fitted maximal effect
In short: as §2

[8] = BET inhibitor-based combinations targeting novel dependencies in MECOM-rearranged (r) AML: AML-191 cell line (AID 2202236; further: nearly all actives have a fitted effect of over 35% in size; further: potency means the concentration at half of the fitted maximal effect)
In short: as §1

[9] = BET inhibitor-based combinations targeting novel dependencies in MECOM-rearranged (r) AML: HNT-34 cell line (AID 2202234); further: nearly all actives have a fitted effect of over 35% in size; further: potency means the concentration at half of the fitted maximal effect
In short: as §2

[10] = BET inhibitor-based combinations targeting novel dependencies in MECOM-rearranged (r) AML: AML-194 cell line (AID 2202237; further: nearly all actives have a fitted effect of over 40% in size; further: potency means the concentration at half of the fitted maximal effect)
In short: as §1

[11] = BET inhibitor-based combinations targeting novel dependencies in MECOM-rearranged (r) AML: OCI-AML3 cell line (AID 2202232); conditions: Potency: OCI-AML3 viability; further: nearly all actives have a fitted effect of over 35% in size; further: potency means the concentration at half of the fitted maximal effect
In short: as §1

Cellular tumor antigen p53 (Homo sapiens), sequence (P04637 whole entry, looked up): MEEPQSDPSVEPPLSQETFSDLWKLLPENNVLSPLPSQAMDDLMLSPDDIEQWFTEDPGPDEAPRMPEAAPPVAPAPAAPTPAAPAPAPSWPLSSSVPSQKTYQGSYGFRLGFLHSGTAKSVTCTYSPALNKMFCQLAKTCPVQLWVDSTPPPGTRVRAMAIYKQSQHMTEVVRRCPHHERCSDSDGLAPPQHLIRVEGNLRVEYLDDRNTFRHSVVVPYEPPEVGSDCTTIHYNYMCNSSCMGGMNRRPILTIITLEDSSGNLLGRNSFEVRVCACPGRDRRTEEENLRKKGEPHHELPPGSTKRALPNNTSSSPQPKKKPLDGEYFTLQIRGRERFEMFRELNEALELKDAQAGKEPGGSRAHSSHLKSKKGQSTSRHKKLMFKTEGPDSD

CC1(C)Cc2c(-c3ccccc3)c(-c3ccc(Cl)cc3)c(CC(=O)O)n2C1
active: Potency [6] 23.5 µM
inactive: activation [1] -18.1% and -12.4% | Potency [2] | Potency [3] | Potency [4] | viability [5] 104% | Potency [7] | Potency [8]

COC(=O)Nc1nc2ccc(C(=O)c3ccc(F)cc3)cc2[nH]1
inactive: activation [1] 8.15% and 21.5% | Potency [2] | Potency [3] | Potency [4]
active: Potency [5] 0.833 µM | Potency [6] 0.742 µM | Potency [9] 0.417 µM | Potency [8] 0.332 µM | Potency [10] 0.332 µM

CCCCOc1nc(N)c2c(n1)N(Cc1cccc(CN3CCCC3)c1)CC(=O)N2
inactive: activation [1] 5.73% | Potency [2] | Potency [3] | Potency [4] | viability [5] 111% | Potency [7] | Potency [8] | Potency [10]

CN(C)N(C)C(=O)[C@@]1(Cc2ccccc2)CCCN(C(=O)[C@@H](Cc2c[nH]c3ccccc23)NC(=O)C(C)(C)N)C1
active: Potency [9] 16.6 µM
inactive: activation [1] -17.2% | Potency [2] | Potency [3] | Potency [4] | viability [5] 113% | Potency [7] | Potency [8] | Potency [10]

Cc1cc2c(s1)Nc1ccccc1N=C2N1CCN(C)CC1
inactive: activation [1] -5.86% and 20.9% and -11.5% | Potency [2] | Potency [3] | Potency [4] | Potency [11] | Potency [6] | Potency [9] | Potency [7] | Potency [8] | Potency [10]

OCCn1cc(-c2cnc3nnn(Cc4ccc5ncccc5c4)c3n2)cn1
inactive: activation [1] -13.3% and 3.34% | Potency [2] | Potency [3] | Potency [4] | viability [5] 101% | Potency [7] | Potency [10]

CC(C)(C)OC(=O)N[C@H]1CCCCCC=C[C@@H]2C[C@@]2(C(=O)NS(=O)(=O)C2CC2)NC(=O)[C@@H]2C[C@@H](OC(=O)N3Cc4cccc(F)c4C3)CN2C1=O
inactive: activation [1] 5.4% | Potency [2] | Potency [3] | Potency [4] | viability [5] 102% | Potency [9] | Potency [8] | Potency [10]

Cc1nc2c([nH]1)CCN(C(=O)c1ccc(NC(=O)c3ccccc3-c3ccccc3)cc1)c1ccccc1-2
inactive: activation [1] -5.73% and -5.25% | Potency [2] | Potency [3] | Potency [4] | Potency [7] | Potency [10]
active: Potency [11] 14.8 µM | Potency [6] 20.9 µM

CCN(CC)CCNC(=O)c1ccc2nc(-c3ccccc3)c(-c3ccc(CN4CCC(n5c(=O)[nH]c6ccccc65)CC4)cc3)nc2c1
inactive: Potency [2] | Potency [3] | Potency [4]
active: Potency [1] 4.32 µM and 8.49 µM | Potency [5] 8.33 µM | Potency [6] 6.61 µM | Potency [8] 9.34 µM | Potency [10] 7.42 µM

Cc1nc(C(=O)NCC(=O)O)c(O)c2ccc(Oc3ccccc3)cc12
inactive: activation [1] 24.6% and -12.3% | Potency [2] | Potency [3] | Potency [4] | viability [5] 96.3% | Potency [7] | Potency [8] | Potency [10]

COc1ccc2c(OCc3nnc4ccc(-c5ccccc5)nn34)ccnc2c1
inactive: activation [1] -0.776% and -8.11% | Potency [2] | Potency [3] | Potency [4] | viability [5] 116% | Potency [6] | Potency [9] | Potency [8] | Potency [10]

CC[C@H](CC#N)OC(=O)N[C@@H](C)c1cccc(NC(=O)Nc2ccc(-c3cnco3)c(OC)c2)c1
active: Potency [11] 0.468 µM | Potency [6] 0.235 µM | Potency [9] 0.525 µM | Potency [7] 0.296 µM
inactive: activation [1] 7.84% and -10.5% | Potency [2] | Potency [3] | Potency [4]

Nc1nc(F)nc2c1ncn2[C@@H]1O[C@H](CO)[C@@H](O)[C@@H]1O
inactive: activation [1] -5.02% and -9.07% | Potency [2] | Potency [3] | Potency [4]
active: Potency [11] 10.5 µM | Potency [6] 9.34 µM | Potency [9] 14.8 µM | Potency [7] 1.05 µM | Potency [8] 2.95 µM | Potency [10] 3.72 µM

CN1CCC(COc2cnc(-c3cccc(Cn4nc(-c5cccc(C#N)c5)ccc4=O)c3)nc2)CC1
inactive: activation [1] -3.12% and 9.55% | Potency [2] | Potency [3] | Potency [4] | viability [5] 115% | Potency [9] | Potency [7] | Potency [8]

C=C1[C@H](CO)[C@@H](O)C[C@@H]1n1cnc2c(=O)[nH]c(N)nc21
active: Potency [8] 18.6 µM
inactive: activation [1] -3.34% | Potency [2] | Potency [3] | Potency [4] | viability [5] 117% | Potency [10]

C=Cc1cc(O)cc2nc(-c3ccc(O)c(F)c3)oc12
inactive: activation [1] -0.955% | Potency [2] | Potency [3] | Potency [4] | viability [5] 113% | Potency [9] | Potency [7] | Potency [10]

Cn1cc(-c2ccc3nnc(C(F)(F)c4ccc5ncccc5c4)n3n2)cn1
inactive: activation [1] -10% and 1.43% | Potency [2] | Potency [3] | Potency [4] | viability [5] 106% | Potency [7] | Potency [10]

NC(=O)Nc1cc(-c2cccc(F)c2)sc1C(=O)N[C@H]1CCCNC1
inactive: Potency [2] | Potency [3] | Potency [4]
active: Potency [1] 8.49 µM | Potency [5] 0.934 µM | Potency [6] 0.0021 µM | Potency [7] 0.296 µM | Potency [8] 0.332 µM | Potency [10] 0.372 µM

CCCCn1c(=O)n(Cc2ccccc2F)c(=O)c2[nH]c(Cc3ccc(NC(C)=O)cc3)nc21
inactive: activation [1] 0.477% | Potency [2] | Potency [3] | Potency [4] | Potency [11] | Potency [6] | Potency [7] | Potency [8] | Potency [10]

CCNC(=O)CCC/C=C\C[C@@H]1[C@@H](/C=C/C(O)CCc2ccccc2)[C@@H](O)C[C@@H]1O (some centres undefined)
inactive: activation [1] -11.9% | Potency [2] | Potency [3] | Potency [4] | viability [5] 121% | Potency [6] | Potency [9] | Potency [7] | Potency [8] | Potency [10]

Cc1nc(Nc2ncc(C(=O)Nc3c(C)cccc3Cl)s2)cc(N2CCN(CCO)CC2)n1
active: Potency [1] 9.53 µM | Potency [11] 13.2 µM | Potency [6] 13.2 µM | Potency [7] 7.42 µM | Potency [10] 11.8 µM
inactive: Potency [2] | Potency [3] | Potency [4]

Cn1cc(-c2cnn3c(N)c(Br)c([C@@H]4CCCNC4)nc23)cn1
inactive: activation [1] 3.82% | Potency [2] | Potency [3] | Potency [4]
active: Potency [11] 13.2 µM | Potency [6] 0.468 µM

COc1cccc(Nc2c(C(N)=O)cnc3c(C)cc(S(=O)(=O)c4cccc(C(=O)N(C)C)c4)cc23)c1
inactive: activation [1] 11.1% and -9.07% | Potency [2] | Potency [3] | Potency [4] | viability [5] 120% | Potency [7] | Potency [10]
active: Potency [6] 3.32 µM | Potency [8] 5.9 µM

Nc1ncnc2c1c(-c1cccc(OCc3ccccc3)c1)cn2C1CC(CN2CCC2)C1 (centres undefined)
active: Potency [5] 16.6 µM | Potency [9] 18.6 µM | Potency [8] 18.6 µM | Potency [10] 16.6 µM
inactive: activation [1] 26% and 8.59% | Potency [2] | Potency [3] | Potency [4]

COc1cc(-c2nn(C3CCC(N4CCN(C(C)=O)CC4)CC3)c3ncnc(N)c23)ccc1NC(=O)c1cc2ccccc2n1C (centres undefined)
inactive: activation [1] 17.1% | Potency [2] | Potency [3] | Potency [4]
active: Potency [5] 9.34 µM | Potency [6] 9.34 µM | Potency [9] 2.09 µM | Potency [8] 5.9 µM | Potency [10] 4.17 µM

CCNCc1nc2c(N)nc3ccccc3c2n1CC(C)(C)O
inactive: activation [1] -0.477% | Potency [2] | Potency [3] | Potency [4] | viability [5] 94.4% | Potency [7] | Potency [10]
active: Potency [6] 20.9 µM

COc1cc2c(NC3CCN(CC4CCCCC4)CC3)nc(N3CCCN(C(C)C)CC3)nc2cc1OCCCN1CCCCC1
inactive: Potency [2] | Potency [3] | Potency [4] | viability [5] 104%
active: Potency [1] 43.2 µM | Potency [6] 6.61 µM | Potency [7] 10.5 µM | Potency [8] 9.34 µM | Potency [10] 16.6 µM

CC(C)CNc1ccnc(NCc2csc(-c3ccccc3)n2)n1
inactive: activation [1] 18.4% and 19.6% | Potency [2] | Potency [3] | Potency [4]
active: Potency [11] 8.33 µM | Potency [6] 8.33 µM | Potency [9] 5.9 µM | Potency [7] 5.25 µM | Potency [8] 16.6 µM | Potency [10] 16.6 µM

Cc1csc(NC(=O)c2sc3nc4c(c(C(F)(F)F)c3c2N)CCC4)n1
inactive: activation [1] -4.78% | Potency [2] | Potency [3] | Potency [4] | viability [5] 97.5% | Potency [6] | Potency [9] | Potency [7] | Potency [8] | Potency [10]

O=C(O)Cn1nnc(-c2cc(N3CCC(Oc4cc(F)ccc4Br)CC3)no2)n1
inactive: activation [1] 22.3% and 6.21% | Potency [2] | Potency [3] | Potency [4] | viability [5] 127% | Potency [6] | Potency [9] | Potency [8] | Potency [10]

Cc1cc(Nc2ncnc3ccc(-c4ccc(CNCCS(C)(=O)=O)o4)cc23)ccc1Oc1ccn2ncnc2c1
inactive: activation [1] 23.7% and 4.3% | Potency [2] | Potency [3] | Potency [4] | viability [5] 75.4% | Potency [9] | Potency [8] | Potency [10]

NC1(C(=O)N[C@@H](CCO)c2ccc(Cl)cc2)CCN(c2ncnc3[nH]ccc23)CC1
inactive: activation [1] 7.49% | Potency [2] | Potency [3] | Potency [4]
active: Potency [11] 6.61 µM | Potency [6] 4.17 µM | Potency [9] 10.5 µM | Potency [7] 1.48 µM

CCN(CC)Cc1ccc2cc(COC(=O)Nc3ccc(C(=O)NO)cc3)ccc2c1
inactive: Potency [2] | Potency [3]
active: Potency [1] 30.1 µM and 27.3 µM | Potency [5] 0.662 µM | Potency [11] 0.662 µM | Potency [6] 0.372 µM | Potency [9] 0.934 µM | Potency [7] 0.525 µM | Potency [8] 0.742 µM | Potency [10] 0.934 µM

Cc1cc(C)cc(NC(=O)Cc2ccc(OC(C)(C)C(=O)O)cc2)c1
inactive: activation [1] -4.3% | Potency [2] | Potency [3] | Potency [4] | Potency [11] | Potency [9] | Potency [7] | Potency [8] | Potency [10]
